sPLA2-III inh: Blocks human group III sPLA2 activity; actives 0.56% (n = 370,000); inhibition, % at 12.2 µM; QFRET BODIPY PC-A2 liposome hydrolysis, fluorescence; Q9NZ20;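 active = inhibition above mean plus 3 SD of compounds lying within the high and low control bounds, cut at about 19% in these data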;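 note: 0% = median of test compound wells and 100% = no enzyme DMSO wells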
Target sequence (Q9NZ20 whole entry, looked up): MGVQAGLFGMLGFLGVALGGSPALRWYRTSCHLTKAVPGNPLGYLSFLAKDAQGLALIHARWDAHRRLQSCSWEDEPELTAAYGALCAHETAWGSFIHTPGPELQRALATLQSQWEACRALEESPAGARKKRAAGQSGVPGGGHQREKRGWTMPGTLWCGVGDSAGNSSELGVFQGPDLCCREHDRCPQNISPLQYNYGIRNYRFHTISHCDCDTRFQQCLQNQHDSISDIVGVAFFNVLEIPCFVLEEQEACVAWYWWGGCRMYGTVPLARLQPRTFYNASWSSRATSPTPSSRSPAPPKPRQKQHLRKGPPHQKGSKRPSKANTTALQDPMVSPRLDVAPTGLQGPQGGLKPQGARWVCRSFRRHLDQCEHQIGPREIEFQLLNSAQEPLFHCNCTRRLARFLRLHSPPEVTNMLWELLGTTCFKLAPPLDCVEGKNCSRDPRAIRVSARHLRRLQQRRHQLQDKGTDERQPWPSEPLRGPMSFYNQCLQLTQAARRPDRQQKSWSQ
MsrA act: bovine methionine sulfoxide reductase A activation; purified bovine MsrA, absorbance read-out; activation, % at 10.6 µM; actives 0.3% (n = 360,000); in the data active = activation above about 7.5%;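 note: 0% = vehicle and 100% = reference activator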
rCAG binder: molecules binding r(CAG) RNA repeats. r(CAG) RNA repeat, TO-PRO-1 dye displacement fluorescence. inhibition, % at 3 µM. actives 1.3% (n = 370,000);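 active = inhibition above the plate cutoff, the mean of all test compounds on that plate plus 3 SD, cut at about 35% in these data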;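 note: 0% = DMSO alone and 100% = 100 µM mitoxantrone as full dye displacement; higher means more dye released from RNA so lower well fluorescence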
PG9 binder: small molecules binding HIV-1 gp120 antibody PG9; inhibition, % at 6.7 µM; TR-FRET gp120-PG9 antibody binding; actives 0.43% (n = 360,000); in the data active = inhibition above about 8.5%
MsrA inhibitor: bovine MsrA inhibition | actives 0.75% (n = 360,000) | AID 651718 | inhibition, % at 15.5 µM | purified bovine MsrA, absorbance read-out;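 note: 0% = vehicle wells with enzyme and 100% = reference inhibitor wells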
MsrA inh confirm: confirmation of bovine MsrA inhibitors; AID 651822; inhibition, % at 15.5 µM; actives 41% (n = 2,300); purified bovine MsrA, absorbance read-out; shares compounds with MsrA inhibitor;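 note: coupled to thioredoxin reductase with NADPH and selenocystamine and DMSO as substrate; 0% = vehicle only and 100% = full effect of reference inhibitor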
rCAG binder conf: r(CAG) RNA repeat binding, confirmation | shares compounds with rCAG binder | TO-PRO-1 dye displacement fluorescence | inhibition, % at 3 µM | actives 70% (n = 4,300);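 active = inhibition above a per-plate cutoff, the mean inhibition of sample wells plus 3 SD, cut at about 35% in these data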;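 note: loss of TO-PRO-1 fluorescence as compound displaces dye from 1x1 AA loop RNA; 0% = DMSO only wells and 100% = 100 µM mitoxantrone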
DNA CAG counter: disrupts DNA CAG TO-PRO-1 complex, flagging rCAG hits | shares compounds with rCAG binder | d(CAG) DNA oligo TO-PRO-1 dye displacement, fluorescence | inhibition, % at 3 µM | actives 94% (n = 4,300);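 active = inhibition above its plate's cutoff, the mean test-well inhibition plus 3 SD, cut at about 4.8% in these data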;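 note: 0% = DNA dye mix with DMSO and 100% = 100 µM mitoxantrone; hits displace the dye from DNA and so lower well fluorescence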
DNA CAG DR: counter-screen for rCAG binders: inhibitors of DNA CAG TO-PRO-1 complex | DNA CAG/GTC duplex TO-PRO-1 dye displacement fluorescence | actives 20% (n = 250) | AID 686960 | IC50, µM | shares compounds with rCAG binder; in the data active = IC50 below about 10 µM
sPLA2 confirm: human GIII-sPLA2 inhibition, confirmation; shares compounds with sPLA2-III inh; recombinant hGIII-sPLA2, BODIPY PC-A2 QFRET fluorescence; inhibition, % at 12.2 µM; actives 34% (n = 2,000);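 active = mean inhibition across triplicates above the hit cutoff set in the earlier primary screen, cut at about 19% in these data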;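 note: 0% = enzyme with DMSO and 100% = DMSO wells lacking enzyme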
BODIPY interf: optically interferes with 535nm fluorescence in sPLA2 counter-screen. inhibition, % at 12.2 µM. shares compounds with sPLA2-III inh. AID 743282. BODIPY FL product fluorescence interference, QFRET. actives 8.5% (n = 2,000);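 active = average inhibition above the solvent-only control mean plus 3 SD, cut at about 6% in these data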;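 note: 0% = DMSO with substrate plus product and 100% = DMSO with substrate alone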
535nm interf DR: counter-screen for HGIII-sPLA2 inhibitors: 535nm fluorescence interference, dose response; AID 743455; 240 tested, under 10 active; IC50, µM; shares compounds with sPLA2-III inh; BODIPY FL product fluorescence interference, cell-free;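 active = IC50 at or below 10 µM; inactive = IC50 above 10 µM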
* marks the source's active call; other numbers are inactive results; i = inactive; / = no result given. Rows were chosen to be rich in hits. Some 3.2% of all compounds tested hit in one or more screens of this group. Cut-off read from the data, not from the text of the source, unless noted: active = inhibition above about 4.5%; inactive = the rest.

SMILES	sPLA2-III inh	MsrA act	rCAG binder	PG9 binder	MsrA inhibitor	rCAG binder conf	DNA CAG counter	others
Cc1ccc(NC(=O)OC2CC3CC2[C@H]2CCCCN2[C@H]3Cc2ccccc2)cc1 (some centres undefined)	-2.9	/	0.9	/	/	/	/
O=C(NC(=S)NNC(=O)c1cc2ccccc2cc1O)c1ccco1	21.0*	-7.8	67.3*	-0.3	6.5*	53.3*	17.4*	MsrA inh confirm=4.2;sPLA2 confirm=27.9*;BODIPY interf=1.8;535nm interf DR=>122
COc1ccc(S[C@]2(C(=O)N3CCCC3)CC(=O)N(C(=O)c3ccccc3)[C@@H]2c2ccc(OC)cc2)cc1	5.1	/	7.0	/	/	/	/
COc1ccc(CCNC(=O)Nc2ccc3c(c2)[C@]2(CC(=O)N(CC(C)C)C2c2ccccc2)C(=O)N3C)cc1OC (some centres undefined)	-5.6	/	1.2	/	/	/	/
CCOC(=O)c1cc2c(=Cc3ccc(N(C)C)cc3)c3ccccc3n2[n+]1C	28.0*	-4.8	17.3	-36.9	5.0*	/	/	MsrA inh confirm=0.0;sPLA2 confirm=35.0*;BODIPY interf=-13.0;535nm interf DR=>122
Cc1ccc(C(=O)NCC(=O)NCC(=O)OCC(=O)c2ccc(F)cc2)cc1	26.6*	-3.6	-2.6	-1.0	51.6*	/	/	MsrA inh confirm=0.2;sPLA2 confirm=2.9;BODIPY interf=-10.8
CC(=O)Nc1ccc(C=NNc2ccc(S(=O)(=O)Nc3ccccc3C(=O)O)cc2[N+](=O)[O-])cc1	-19.7	-7.5	88.5*	1.1	6.0*	91.8*	73.7*	MsrA inh confirm=4.9*
CCN(CC)CCn1c(-c2ccccc2)nc(=S)c2c1CC(C)(C)OC2	21.2*	-5.8	3.2	-3.4	6.3*	/	/	MsrA inh confirm=4.2;sPLA2 confirm=-0.3;BODIPY interf=-1.4
O=C(N/N=C/c1ccccc1)c1n[nH]c2c1CCCC2	5.8	-7.7	-2.0	-0.6	-2.6	/	/
Cc1cccc(NC(=S)NC(=O)/C=C/c2ccco2)c1	3.4	-4.6	36.6*	0.9	24.8*	29.4	14.4*	MsrA inh confirm=1.3
COc1ccc(/C=C/C(=O)NC(=S)NNC(=O)c2ccco2)cc1	24.9*	0.9	7.6	-0.5	5.5*	/	/	MsrA inh confirm=4.9*;sPLA2 confirm=52.8*;BODIPY interf=-8.4;535nm interf DR=>122
O=C(OCCN1CCN(C2CN(Cc3cn(Cc4ccccc4F)nn3)S(=O)(=O)C2)CC1)c1cc2ccccc2o1 (centres undefined)	-0.2	/	-2.0	/	/	/	/
COC(=O)C[C@H]1CC[C@@H]2[C@@H](COc3ccc(NC(=O)Nc4ccccc4OC)cc3C(=O)N2C)O1	-4.1	/	3.6	/	/	/	/
Cc1onc(-c2ccc(Cl)cc2)c1-c1ccn(S(=O)(=O)c2ccccc2Cl)n1	-5.5	/	3.0	/	/	/	/
Fc1ccc(CC2CCN(c3ncnc4sccc34)CC2)cc1	-15.9	/	/	/	/	/	/
COc1ccc2oc(C)c(C(=O)c3ccccc3)c2c1	-7.3	-1.8	-2.1	-2.2	-1.2	/	/
COc1ccc(C=NNC(=O)c2ccccc2NS(=O)(=O)c2cccs2)cc1O	-20.9	-3.6	35.7*	-5.3	5.1*	36.7*	10.1*	MsrA inh confirm=3.4
CCOC(=O)N1C(=O)C[C@](Sc2ccc(OC)cc2)(C(=O)N2CCCC2)[C@H]1c1ccc(OC)cc1	7.0	/	2.3	/	/	/	/
COC(=O)c1cn(-c2ccc(-c3noc4c3C(=O)N(CC(=O)N3CCOCC3)CC4)cc2)nn1	-2.4	/	2.4	/	/	/	/
CC(=O)Nc1ccc(C(/C=C/c2ccccc2)Cc2ccccc2)cc1 (centres undefined)	-22.2	/	7.2	/	/	/	/
COc1ccc(/C=N/NC(=O)c2[nH]c3ccc(Cl)cc3c2-c2ccccc2)c(C(=O)O)c1OC	-17.6	-3.3	64.3*	-2.1	5.2*	65.7*	25.1*	MsrA inh confirm=6.5*
Cc1ccc2c(c1)N(CCCC(=O)N(C)Cc1ccc(F)cc1)C(=O)CO2	2.7	/	1.7	/	/	/	/
COc1cccc(-c2nc(NCc3ccco3)c3ccccc3n2)c1O	2.4	-3.5	21.7	-0.9	0.0	/	/
O=c1[nH]c2ccccc2c2ccc(Cl)cc12	-1.7	-4.0	5.8	0.1	3.0	/	/
Cc1ccc(-n2ccc(=O)c(C(=O)Nc3ccc(S(=O)(=O)Nc4onc(C)c4C)cc3)n2)cc1	-14.3	-11.9	59.1*	0.4	4.8*	46.3*	15.9*	MsrA inh confirm=2.1
SMILES	sPLA2-III inh	MsrA act	rCAG binder	PG9 binder	MsrA inhibitor	rCAG binder conf	DNA CAG counter	others
CCn1c(-c2nn(-c3ccc(C)cc3)ccc2=O)n[nH]c1=S	8.6	-5.8	0.0	-1.1	2.0	/	/
Cn1cccc1C(=O)Nc1nc(-c2ccccn2)cs1	-1.7	-3.8	3.6	0.3	0.2	/	/
O=C(O)CC1S/C(=N/N=C/c2ccc(-c3ccc(Cl)cc3[N+](=O)[O-])o2)NC1=O (centres undefined)	-7.9	-3.7	43.0*	-3.3	4.9*	22.4	6.6*	MsrA inh confirm=5.8*
O=C(N/N=C/c1ccc(N2CCOCC2)cc1)c1ccccc1NS(=O)(=O)c1cccs1	-6.4	-6.8	66.2*	0.7	8.0*	50.0*	16.5*	MsrA inh confirm=7.0*
Cc1onc(-c2ccc(Cl)cc2)c1-c1ccn(S(=O)(=O)c2cccc(Cl)c2)n1	11.0	/	3.8	/	/	/	/
Nc1nonc1-c1nc2ccccc2n1CC(=O)N/N=C/c1ccc(-c2cccc(C(=O)O)c2)o1	-32.7	-4.9	61.5*	-0.4	5.7*	46.4*	14.2*	MsrA inh confirm=6.3*
O=C(COC(=O)c1ccc(F)c([N+](=O)[O-])c1)NC(=O)NCc1ccccc1	-11.2	-3.0	4.7	0.1	-0.1	/	/
Cn1c(=O)c(=O)n(C)c2cc(N3CCCCC3)c(NS(=O)(=O)c3ccc([N+](=O)[O-])cc3)cc21	20.7*	-2.1	11.1	-1.9	4.8*	/	/	MsrA inh confirm=2.0;sPLA2 confirm=12.3;BODIPY interf=-3.0
CCOc1ccccc1Nc1cc2n(c(=O)n1)CCc1cc(OC)c(OC)cc1-2	82.0*	-1.5	-4.3	-1.9	6.9*	/	/	MsrA inh confirm=3.7;sPLA2 confirm=4.9;BODIPY interf=-15.9
COc1ccc(-c2ccc(NS(=O)(=O)c3cc([N+](=O)[O-])c(C)c([N+](=O)[O-])c3)cc2)nn1	-30.5	-3.6	55.5*	-2.7	1.0	42.5*	15.1*
COc1cc(/C=N/N=C(\N)c2nonc2N)ccc1O	24.9*	-5.7	0.3	-0.5	5.5*	/	/	MsrA inh confirm=4.5;sPLA2 confirm=0.6;BODIPY interf=-7.0
COc1cc(/C=N/NC(=O)[C@H](Cc2c[nH]c3ccccc23)NC(=O)OCC(C)C)cc([N+](=O)[O-])c1O	-44.3	-6.8	70.2*	-5.2	6.4*	48.0*	16.9*	MsrA inh confirm=4.4

Screens as filed in PubChem.
